# Measured values taken from the supplement of paper PMC8728848.
# The entries come from a sample that favours the strongest signals as a whole.
# Experiments:
# Test in all cases: glycan array binding signal (z-score within array); higher = stronger binding
# Settings in all cases: glycan notation: IUPAC condensed, linker removed
# [1] = molecular target: Fuc(a1-2)Gal(b1-3)GlcNAc(b1-3)[Fuc(a1-3)[Gal(b1-4)]GlcNAc(b1-6)]Gal(b1-4)Glc
# In short: (§1)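 From the Consortium for Functional Glycomics database, 3228 arrays were curated, keeping only those whose protein sequence was available. Binding is given as a within-array Z-score averaged across arrays sharing a protein sequence and across linkers. Negative Z-scores can be read as non-binding.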
# [2] = molecular target: Fuc(a1-2)Gal(b1-4)GlcNAc(b1-3)GalNAc
# In short: as §1
# [3] = molecular target: Fuc(a1-2)Gal(b1-4)[Fuc(a1-3)]GlcNAc
# In short: as §1
# [4] = molecular target: Fuc(a1-2)Gal(b1-4)[Fuc(a1-3)]GlcNAc(b1-2)Man(a1-3)[Fuc(a1-2)Gal(b1-4)[Fuc(a1-3)]GlcNAc(b1-2)Man(a1-6)]Man(b1-4)GlcNAc(b1-4)GlcNAc
# In short: as §1
# [5] = molecular target: Fuc(a1-2)[GalNAc(a1-3)]Gal
# In short: as §1
# [6] = molecular target: Gal(a1-3)Gal(b1-4)GlcNAc
# In short: as §1
# [7] = molecular target: Gal(a1-6)Glc
# In short: as §1
# [8] = molecular target: Gal(b1-3)Gal(b1-4)GlcNAc
# In short: as §1
# [9] = molecular target: Gal(b1-3)GlcNAc(b1-3)Gal(b1-4)Glc
# In short: as §1
# [10] = molecular target: Gal(b1-3)[Fuc(a1-4)]GlcNAc(b1-2)Man(a1-3)[Gal(b1-3)[Fuc(a1-4)]GlcNAc(b1-2)Man(a1-6)]Man(b1-4)GlcNAc(b1-4)[Fuc(a1-6)]GlcNAc
# In short: as §1
# [11] = molecular target: Gal(b1-3)[GlcNAc(b1-6)]GalNAc
# In short: as §1
# [12] = molecular target: Gal(b1-4)GlcNAc(a1-6)Gal(b1-4)GlcNAc
# In short: as §1
# [13] = molecular target: Gal(b1-4)GlcNAc(b1-2)Man(a1-3)[Gal(b1-4)GlcNAc(b1-2)Man(a1-6)]Man(b1-4)GlcNAc(b1-4)GlcNAc
# In short: as §1
# [14] = molecular target: Gal(b1-4)GlcNAc(b1-2)Man(a1-3)[Man(a1-6)]Man(b1-4)GlcNAc(b1-4)GlcNAc
# In short: as §1
# [15] = molecular target: Gal(b1-4)GlcNAc(b1-2)Man(a1-6)[Man(a1-3)]Man(b1-4)GlcNAc(b1-4)GlcNAc
# In short: as §1
# [16] = molecular target: Gal(b1-4)GlcNAc(b1-2)[Gal(b1-4)GlcNAc(b1-4)]Man(a1-3)[Gal(b1-4)GlcNAc(b1-2)Man(a1-6)]Man(b1-4)GlcNAc(b1-4)GlcNAc
# In short: as §1
# [17] = molecular target: Gal(b1-4)GlcNAc(b1-3)Gal(b1-4)GlcNAc
# In short: as §1
# [18] = molecular target: Gal(b1-4)GlcNAc(b1-3)Gal(b1-4)GlcNAc(b1-3)Gal(b1-4)GlcNAc
# In short: as §1
# [19] = molecular target: Gal(b1-4)GlcNAc(b1-3)Gal(b1-4)[Fuc(a1-3)]GlcNAc(b1-3)Gal(b1-4)[Fuc(a1-3)]GlcNAc
# In short: as §1
# [20] = molecular target: Gal(b1-4)GlcNAc(b1-3)[Gal(b1-4)GlcNAc(b1-6)]Gal(b1-4)GlcNAc
# In short: as §1
# [21] = molecular target: Gal(b1-4)GlcNAc(b1-6)GalNAc
# In short: as §1
# [22] = molecular target: Gal3S(b1-3)GlcNAc
# In short: as §1
# [23] = molecular target: Kdn(a2-6)Gal(b1-4)GlcNAc
# In short: as §1
# [24] = molecular target: Man(a1-2)Man(a1-3)[Man(a1-2)Man(a1-6)]Man
# In short: as §1
# [25] = molecular target: Man(a1-2)Man(a1-3)[Man(a1-2)Man(a1-6)]Man(a1-6)[Man(a1-2)Man(a1-2)Man(a1-3)]Man
# In short: as §1
# [26] = molecular target: Neu5Ac(a2-3)Gal(b1-3)GlcNAc6S
# In short: as §1
# [27] = molecular target: Neu5Ac(a2-3)Gal(b1-4)[Fuc(a1-3)]GlcNAc(b1-3)Gal(b1-4)GlcNAc
# In short: as §1
# [28] = molecular target: Neu5Ac(a2-3)Gal(b1-4)[Fuc(a1-3)]GlcNAc6S
# In short: as §1
# [29] = molecular target: Neu5Ac(a2-3)GalNAc
# In short: as §1
# [30] = molecular target: Neu5Gc(a2-3)Gal(b1-3)GlcNAc
# In short: as §1
binder,measurement,setting,value
"Galatrox (Botrops atrox), P0DM53 (protein) NNCPQDWLPMNGLCYKIFDELKAWKDAEMFCRKYKPGCHLASIILYGESPEWAEGHSEVWLGLWDKKKDFSWEWTDR",glycan array binding signal (z-score),[1],-0.364
same,glycan array binding signal (z-score),[2],-0.36
same,glycan array binding signal (z-score),[3],-0.364
same,glycan array binding signal (z-score),[4],0.123
same,glycan array binding signal (z-score),[5],-0.357
same,glycan array binding signal (z-score),[6],-0.137
same,glycan array binding signal (z-score),[7],-0.37
same,glycan array binding signal (z-score),[8],3.61
same,glycan array binding signal (z-score),[9],0.413
same,glycan array binding signal (z-score),[10],-0.333
same,glycan array binding signal (z-score),[11],-0.192
same,glycan array binding signal (z-score),[12],3.28
same,glycan array binding signal (z-score),[13],1.27
same,glycan array binding signal (z-score),[14],0.001
same,glycan array binding signal (z-score),[15],1.15
same,glycan array binding signal (z-score),[16],3.31
same,glycan array binding signal (z-score),[17],3.16
same,glycan array binding signal (z-score),[18],3.28
same,glycan array binding signal (z-score),[19],3.31
same,glycan array binding signal (z-score),[20],4.18
same,glycan array binding signal (z-score),[21],2.44
same,glycan array binding signal (z-score),[22],-0.363
same,glycan array binding signal (z-score),[23],0.063
same,glycan array binding signal (z-score),[24],-0.378
same,glycan array binding signal (z-score),[25],-0.369
same,glycan array binding signal (z-score),[26],-0.36
same,glycan array binding signal (z-score),[27],2.3
same,glycan array binding signal (z-score),[28],-0.373
same,glycan array binding signal (z-score),[29],-0.364
same,glycan array binding signal (z-score),[30],-0.368
